In assay [1] the target is N-terminal Xaa-Pro-Lys N-methyltransferase 1 (Homo sapiens) (UniProt Q9BV86). Put plainly: qHTS Assay for Inhibitors of N-terminal methyltransferase 1 (NTMT1): LOPAC validation of the NTMT1 SAHH-coupled ThioGlo3 Assay (AID 1347143).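 Also: SAH from peptide methylation measured as thiol fluorescence via SAHH coupling and ThioGlo3; nearly all actives have a fitted effect of over 70% in size.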 The method in brief: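 Recombinant human NTMT1 (125nM) was pre-incubated 1 min at room temperature with compounds over a concentration range, then a mix of 100uM SAM, 10uM SAHH and 15uM ThioGlo3 (concentrations in added reagent) was added. ThioGlo3 fluorescence (ex 340/em 450nm) after 30 min was normalized to the initial reading.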

In assay [2] the test system is Zika virus NS2B-NS3 protease (unlinked). As to the kind of experiment: Optimization of GU AMC qHTS for Zika virus inhibitors: Unlinked NS2B-NS3 protease assay (AID 1347151). Also: series mostly up to about 52 µM; nearly all actives have a fitted effect of over 80% in size. Summed up:
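In this qHTS, compounds acted on 25 nM unlinked Zika NS2B–NS3 in pH 8.0 Tris/Tween buffer. Cleavage of an AMC peptide ran 15 min at room temperature, to about 20% conversion.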
(Quantitative high-throughput screening tests each substance at several concentrations.)

Assay [3] deals with Zika virus NS2B-NS3 protease. Put plainly: Primary screen GU AMC qHTS for Zika virus inhibitors (AID 1347154). Also: nearly all actives have a fitted effect of over 70% in size. Also: potency is read from the fitted curve at half-maximal effect. The method in brief:
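Unlinked Zika NS2B hydrophilic domain–NS3 protease complex at 25 nM in 10 mM Tris-HCl pH 8.0, 0.01% Tween 20, with an AMC peptide substrate. Fluorescence change (340/450 nm) over 15 min at room temperature, normalized to controls, fitted to 4-parameter Hill.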

The subject of assay [4] is Zika virus NS2B-NS3 protease (unlinked complex). As to the kind of experiment: Primary screen GU Rhodamine qHTS for Zika virus inhibitors: Unlinked NS2B-NS3 protease assay (AID 1347159). Also: nearly all actives have a fitted effect of over 60% in size. Also: potency is read from the fitted curve at half-maximal effect. Summed up: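 Noncovalent NS2B hydrophilic domain–NS3 protease domain complex (25 nM) preincubated 15 min at room temperature with compounds (up to 114 microM) in 10 mM Tris-HCl pH 8.0, 0.01% Tween 20; 1.5 microM Rhodamine110 substrate added, fluorescence change over 15 min fitted to Hill equation.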

For assay [5], the system named is Zika virus NS2B-NS3 protease (linked construct). Put plainly: Primary screen NINDS Rhodamine qHTS for Zika virus inhibitors (AID 1347160). Also: nearly all actives have a fitted effect of over 55% in size. Summed up:
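Purified linked NS2B-NS3 protease (NS2B hydrophilic domain joined to NS3 protease by flexible linker), 25 nM in 10 mM Tris-HCl pH 8.0, 0.01% Tween 20. Compounds titrated, 15 min preincubation at room temperature; 1.5 microM Rhodamine110 substrate, FITC fluorescence change over 15 min.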

In assay [6] the target is Lysine-specific demethylase 5B (Homo sapiens) (UniProt Q9UGL1). As to the kind of experiment: Optimization screen for KDM5B Histone Demethylases FDH coupled qHTS against the LOPAC library (AID 1347166). The method in brief: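 KDM5BDeltaAP (200nM final) preincubated 10 min with compound, then 12.5uM H3K4Me3, 25uM a-ketoglutarate, ascorbate, Fe(II), NAD+ and FDH added; 50mM HEPES pH 7.5, 0.01% Tween-20. NADH fluorescence (340/450 nm) change over 30 min, room temperature.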

Assay [7] can be described thus: qHTS of pediatric cancer cell lines to identify multiple opportunities for drug repurposing: Confirmatory screen for RD cells (AID 1347124).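 Also: cells exposed to compound for 48 h before viability readout; nearly all actives have a fitted effect of over 65% in size.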 The method in brief:
(§1)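 Viability after 48 h compound treatment at 37C, 500-1,000 cells/well, read as ATP luminescence with CellTiter-Glo. Primary screens used 11-point (MIPE, 0.78 nM-46 µM) or 8-point (NPC, 0.59 nM-46 µM) final concentrations; follow-up screens used 11-point dilutions.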

Assay [8] can be described thus: qHTS of pediatric cancer cell lines to identify multiple opportunities for drug repurposing: Confirmatory screen for OHS-50 cells (AID 1347128).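 Also: compound exposure lasted 48 h at 37 degrees C; nearly all actives have a fitted effect of over 55% in size.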 The method in brief: as §1
The nature of assay [9]: qHTS of pediatric cancer cell lines to identify multiple opportunities for drug repurposing: Confirmatory screen for SK-N-SH cells (AID 1347129).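 Also: cells exposed to compound for 48 h before viability read; nearly all actives have a fitted effect of over 60% in size.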 Summed up:
as §1

Assay [10] is described as follows: qHTS of pediatric cancer cell lines to identify multiple opportunities for drug repurposing: Confirmatory screen for Rh18 cells (AID 1347125). Also: nearly all actives have a fitted effect of over 55% in size. The method in brief:
as §1

Assay [11] can be described thus: qHTS of pediatric cancer cell lines to identify multiple opportunities for drug repurposing: Confirmatory screen for Rh30 cells (AID 1347126). Also: nearly all actives have a fitted effect of over 55% in size. Summed up: as §1
Assay [12] can be described thus: qHTS of pediatric cancer cell lines to identify multiple opportunities for drug repurposing: Confirmatory screen for Rh41 cells (AID 1347123).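 Also: potency is read from the fitted curve at half-maximal effect; 48 h compound exposure; nearly all actives have a fitted effect of over 60% in size.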 The method in brief:
as §1

The target of assay [13] is Furin (Homo sapiens) (UniProt P09958). As to the kind of experiment: Furin counterscreen qHTS for Zika virus inhibitors (AID 1347149). Also: nearly all actives have a fitted effect of over 70% in size. Also: potency is read from the fitted curve at half-maximal effect. The method in brief: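 Fluorogenic cleavage of BOC-RVRR-AMC (2 microM final, Km ~15 µM) was monitored (ex 340, em 450 nm) at 37C after 15 min RT preincubation of 5 nM furin with compounds in HEPES pH 7.0 buffer with CaCl2 and Triton X-100. Percent inhibition was fitted to a 4-parameter Hill curve.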
Background: A counterscreen serves to expose hits that act by an unwanted route or on another target.

Assay [14] is described as follows: Confirmatory screen NINDS Rhodamine qHTS for Zika virus inhibitors (AID 1347161). Also: nearly all actives have a fitted effect of over 60% in size. Also: potency is read from the fitted curve at half-maximal effect. Summed up: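 Rhodamine110-peptide cleavage (1.5 µM substrate) by 25 nM linked NS2B-NS3 enzyme at pH 8.0 (Tris, Tween 20), after 15 min RT preincubation with compounds; 15-min fluorescence change normalized to controls and Hill-fitted.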
The test system of assay [15] is Zika virus NS2B-NS3 protease (linked). As to the kind of experiment: 384 well plate NINDS AMC confirmatory qHTS for Zika virus inhibitors (AID 1347163). Also: potency is read from the fitted curve at half-maximal effect; nearly all actives have a fitted effect of over 50% in size. The conditions noted are these: Recombinant NS2B-NS3 protease, Ac-VKTGKR-AMC fluorescence. The method in brief: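 Linked protease 5/30/60 nM final; cpds up to 1 mM final, ~15 min preinc. Substrate Ac-VKTGKR-AMC 30 microM final. RT, dark, 25 min; FI ex 355/em 460; normalized to no-enzyme/no-inhibitor ctrls.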

The nature of assay [16]: ZIKV-mCherry secondary qHTS for Zika virus inhibitors (AID 1347158). Also: top concentration of the series differs between compounds. Summed up:
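Vero cells, 5,000/well, plated overnight at 37 °C, then compound added and infected with recombinant ZIKV-mCherry at MOI 1 for 48-72 h. PFA-fixed, Hoechst nuclear stain, high-content imaging; cells with mCherry intensity above 450 RFU scored infected, reported as percent infection.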

A short description of assay [17]: Confirmatory screen GU Rhodamine qHTS for Zika virus inhibitors qHTS (AID 1347157). Also: nearly all actives have a fitted effect of over 70% in size. The method in brief:
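Buffer 10 mM Tris-HCl pH 8.0, 0.01% Tween 20. Unlinked protease 25 nM; compound preincubation 15 min, RT, protected from light. Substrate Rhod110, 1.5 microM; ~15% conversion in 15 min.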

Among the data in PubChem BioAssay (NCATS) are Potency and outcome values, retold here.

Records with an inconclusive call do not appear. Active and inactive are the calls of the source. Calls follow the shape of the dose curve; as a rule, active = well fitted curve in the direction sought with a large enough effect; inconclusive = small, poorly fitted or top-dose-only effect, or another doubt; inactive = no such curve, though single readings can be large; an effect the other way counts as inactive or inconclusive.

Sequence of Furin (Homo sapiens) (P09958 whole entry, looked up): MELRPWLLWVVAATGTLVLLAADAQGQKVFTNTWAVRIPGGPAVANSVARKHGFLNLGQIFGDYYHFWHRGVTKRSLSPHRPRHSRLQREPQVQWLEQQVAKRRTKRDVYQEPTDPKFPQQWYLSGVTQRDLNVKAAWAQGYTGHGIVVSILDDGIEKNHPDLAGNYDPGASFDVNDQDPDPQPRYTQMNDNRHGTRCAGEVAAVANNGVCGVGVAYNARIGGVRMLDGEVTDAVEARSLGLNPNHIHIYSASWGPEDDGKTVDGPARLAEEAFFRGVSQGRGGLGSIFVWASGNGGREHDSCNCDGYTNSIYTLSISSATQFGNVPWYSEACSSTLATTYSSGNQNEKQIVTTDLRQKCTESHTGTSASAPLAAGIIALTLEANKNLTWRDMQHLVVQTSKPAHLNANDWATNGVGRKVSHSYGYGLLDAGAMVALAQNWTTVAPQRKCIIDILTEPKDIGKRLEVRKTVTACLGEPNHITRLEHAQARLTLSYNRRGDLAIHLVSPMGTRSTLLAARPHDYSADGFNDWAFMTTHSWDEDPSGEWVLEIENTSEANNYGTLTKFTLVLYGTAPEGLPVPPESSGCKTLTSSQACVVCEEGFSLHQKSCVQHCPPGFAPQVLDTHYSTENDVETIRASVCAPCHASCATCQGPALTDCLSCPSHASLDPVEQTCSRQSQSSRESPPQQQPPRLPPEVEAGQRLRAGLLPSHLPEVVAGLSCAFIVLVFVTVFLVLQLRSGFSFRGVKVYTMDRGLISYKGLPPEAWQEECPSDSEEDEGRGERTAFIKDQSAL
Sequence of N-terminal Xaa-Pro-Lys N-methyltransferase 1 (Homo sapiens) (Q9BV86 whole entry, looked up): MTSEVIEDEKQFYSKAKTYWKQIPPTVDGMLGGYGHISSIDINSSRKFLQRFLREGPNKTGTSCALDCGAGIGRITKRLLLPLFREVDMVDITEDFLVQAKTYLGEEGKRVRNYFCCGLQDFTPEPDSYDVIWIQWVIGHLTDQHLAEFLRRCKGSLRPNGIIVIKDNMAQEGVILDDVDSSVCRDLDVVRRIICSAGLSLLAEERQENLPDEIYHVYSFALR
Sequence of Lysine-specific demethylase 5B (Homo sapiens) (Q9UGL1 whole entry, looked up): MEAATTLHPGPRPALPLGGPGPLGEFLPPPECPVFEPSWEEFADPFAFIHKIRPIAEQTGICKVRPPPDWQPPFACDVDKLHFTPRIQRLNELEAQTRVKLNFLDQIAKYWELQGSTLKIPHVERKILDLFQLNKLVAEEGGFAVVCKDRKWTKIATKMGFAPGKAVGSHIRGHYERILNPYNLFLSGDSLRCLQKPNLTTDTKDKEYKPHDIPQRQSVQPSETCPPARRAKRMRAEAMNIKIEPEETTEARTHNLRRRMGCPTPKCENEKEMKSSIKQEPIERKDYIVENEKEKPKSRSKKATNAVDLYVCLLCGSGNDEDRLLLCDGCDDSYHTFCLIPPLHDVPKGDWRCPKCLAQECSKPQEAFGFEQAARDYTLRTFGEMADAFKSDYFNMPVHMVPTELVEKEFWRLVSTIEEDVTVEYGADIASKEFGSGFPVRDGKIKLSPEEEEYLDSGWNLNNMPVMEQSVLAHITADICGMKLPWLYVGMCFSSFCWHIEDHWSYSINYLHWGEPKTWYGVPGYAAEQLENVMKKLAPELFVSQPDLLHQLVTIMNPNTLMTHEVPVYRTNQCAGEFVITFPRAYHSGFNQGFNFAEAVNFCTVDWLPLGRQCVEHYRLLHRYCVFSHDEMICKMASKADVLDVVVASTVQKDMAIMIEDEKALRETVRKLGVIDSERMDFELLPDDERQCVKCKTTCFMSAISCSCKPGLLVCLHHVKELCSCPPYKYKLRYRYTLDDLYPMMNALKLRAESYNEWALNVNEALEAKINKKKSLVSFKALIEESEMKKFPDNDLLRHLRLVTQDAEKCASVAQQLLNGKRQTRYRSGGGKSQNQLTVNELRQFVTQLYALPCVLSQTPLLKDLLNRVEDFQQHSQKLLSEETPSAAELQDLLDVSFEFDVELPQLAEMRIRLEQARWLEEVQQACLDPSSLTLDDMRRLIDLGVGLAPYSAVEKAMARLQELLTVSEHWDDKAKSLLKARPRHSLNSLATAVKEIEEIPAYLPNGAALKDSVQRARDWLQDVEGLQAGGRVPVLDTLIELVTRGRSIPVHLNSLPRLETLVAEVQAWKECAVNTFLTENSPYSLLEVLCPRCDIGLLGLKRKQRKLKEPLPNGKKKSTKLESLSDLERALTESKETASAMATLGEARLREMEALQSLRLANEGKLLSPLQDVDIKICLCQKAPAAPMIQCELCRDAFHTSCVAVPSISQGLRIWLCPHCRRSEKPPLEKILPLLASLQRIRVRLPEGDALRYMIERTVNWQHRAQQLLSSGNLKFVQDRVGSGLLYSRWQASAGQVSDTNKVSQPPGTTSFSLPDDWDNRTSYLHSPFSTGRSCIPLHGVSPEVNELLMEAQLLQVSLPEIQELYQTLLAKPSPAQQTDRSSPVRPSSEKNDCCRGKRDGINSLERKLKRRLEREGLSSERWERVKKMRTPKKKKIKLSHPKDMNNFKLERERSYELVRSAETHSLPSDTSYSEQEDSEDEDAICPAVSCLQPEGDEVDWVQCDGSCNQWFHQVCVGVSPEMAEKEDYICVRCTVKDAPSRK

Take `COc1ccccc1N1CCN(CCCNc2cc(=O)n(C)c(=O)n2C)CC1`: the Potency result in assay [1], in assay [2], in assay [3], in [4] and in [5] was “inactive” throughout. In addition, in assay [6], the compound was classed as inactive.

As to `CC(=O)O[C@]1(C(C)=O)CC[C@@H]2[C@@H]3C[C@H](C)C4=CC(=O)CC[C@]4(C)[C@H]3CC[C@@]21C`, the Potency result in [7], in [8], in assay [9] and in assay [3] was “inactive” each time.

In the case of `O=C(NCCN1CCOCC1)c1ccc(Cl)cc1`, the Potency entry in [1], in assay [2] and in assay [3] was “inactive” throughout. Further, in assay [6], the compound was called inactive.

In the case of `O=C(Nc1cccc(Br)c1)c1cccc(S(=O)(=O)N2CCCCCC2)c1`, the Potency entry in assay [7], in assay [10], in assay [11], in [8], in assay [9] and in assay [3] was “inactive” each time. Besides, the Potency result in assay [4] and in assay [5] was “inactive” in each case.

On to `Cc1cc(OCCCc2c(C(=O)O)n(Cc3cccnc3)c3c(-c4c(COc5ccc(N6CCN([S+](C)(=O)[O-])CC6)cc5)nn(C)c4C)cccc23)cc(C)c1Cl`, for which the Potency in assay [12] was 1.04 µM (active); in assay [13], 21.5 µM (active); in assay [3] it was 21.5 µM (active); in [14], 3.11 µM (active); in [15], 31.6 µM (active). Besides, the Potency entry in assay [9] is “inactive”.

Turning to `Clc1cc(Cl)cc(CNc2ncncc2-c2ccc3c(c2)OCO3)c1`, the Potency entry in assay [3] is “inactive”.

With `COc1ccc(Cc2nccc3cc(OC)c(OC)cc23)cc1OC`, the Potency result in [2] was “inactive”. For the same compound, the outcome in assay [6] was inactive.

As for `CC(C)OC(=O)C(C)(C)Oc1ccc(C(=O)c2ccc(Cl)cc2)cc1`, the Potency result in assay [1] is “inactive”. Besides, the result in assay [6] was inactive.

On to `C[C@H](NC(=O)C(=O)Nc1ccccc1C(C)(C)C)C(=O)N[C@@H](CC(=O)O)C(=O)COc1c(F)c(F)cc(F)c1F`, for which the Potency result in [13], in assay [2] and in assay [3] was “inactive” each time. Further, the compound was classed as inactive in assay [16].

As to `CC1CCC(C(=O)N(c2cc(C#CC(C)(C)C)sc2C(=O)O)C2CCC(O)CC2)CC1` (stereo unspecified), the Potency entry in assay [13] is “inactive”. Also, the Potency was 7.94 µM (active) in assay [4] and 5.53 µM (active) in assay [14].

On to `O=C(O)c1c(Cl)c(Cl)c(Cl)c(Cl)c1-c1c2cc(I)c(=O)c(I)c-2oc2c(I)c(O)c(I)cc12`, for which the Potency result in [13], in assay [17] and in assay [14] was “inactive” in each case.

For the compound `NC(N)=Nc1nc(CSCC/C(N)=N/S(N)(=O)=O)cs1`, the Potency entry in [1] and in assay [2] was “inactive” throughout. In addition, the outcome in assay [6] was inactive.

On to `CC/C(=C(\c1ccccc1)c1ccc(OCCN(C)C)cc1)c1ccccc1`, for which the Potency result in assay [2] and in assay [3] was “inactive” in each case.

Turning to `CCCNC(=O)NS(=O)(=O)c1ccc(Cl)cc1`, the Potency result in assay [1], in [2], in [4] and in [5] was “inactive” each time. Also, the compound was classed as inactive in assay [6].

In the case of `CC=CCC(C)C(O)C1C(=O)NC(CC)C(=O)N(C)CC(=O)N(C)C(CC(C)C)C(=O)NC(C(C)C)C(=O)N(C)C(CC(C)C)C(=O)NC(C)C(=O)NC(C)C(=O)N(C)C(CC(C)C)C(=O)N(C)C(CC(C)C)C(=O)N(C)C(C(C)C)C(=O)N1C` (stereo unspecified), the Potency in [13] was 0.0152 µM (active). The Potency entry in [2] and in assay [3] was “inactive” each time.
